This note sets out measurements from PubChem BioAssay.

Molecules are shown by their SMILES. Where “and” joins values, the source holds several entries; their conditions need not be identical. Equal values may be shown once. More than one record can exist for a structure, and the calls need not agree. Calls of active or inactive are those of the source.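 Rule for the calls: active = z-score of at least 1.8 in each of two replicates, scored against plate mean and spread of sample wells; inactive = the rest.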

The experiment in a line: galactose survival enhancers in mitochondrial complex I cybrids – cell-based, galactose medium, ATP luminescence, primary screen (AID 1645843).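 Note: positive z means more ATP and so rescue of galactose-driven cybrid death.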 To be noted: complex I mutant cybrid cells, 72 h, stronger effect = higher value.
As to `COC(=O)[C@H]1[C@H]2C[C@@H]3c4[nH]c5cc(OC)ccc5c4CCN3C[C@H]2C[C@@H](OC(=O)c2cc(OC)c(OC)c(OC)c2)[C@@H]1OC`, the z-score is -0.19 (inactive) and -0.39 (inactive). As for `O=c1[nH]c(=O)n([C@H]2C[C@H](O)[C@@H](CO)O2)cc1F`, the z-score was 1.93 (active).

Turning to `CCOC(=O)C(C)(C)Oc1ccc(Cl)cc1`, the z-score is 0.15 (inactive) and 0.675 (inactive). In the case of `O=C(O)CN1C(=O)c2cccc3cccc(c23)C1=O`, the z-score is 0.415 (inactive).

For the compound `CO[C@@]1(NC(=O)CSCC#N)C(=O)N2C(C(=O)O)=C(CSc3nnnn3C)CS[C@@H]21`, the z-score is 0.77 (inactive). Turning to `CO[C@@]12[C@H](COC(N)=O)C3=C(C(=O)C(C)=C(N)C3=O)N1C[C@@H]1N[C@@H]12`, the z-score was -1.99 (inactive). In the case of `O=C(Nc1ccc([N+](=O)[O-])cc1Cl)c1cc(Cl)ccc1O`, the z-score was -1.18 (inactive). On to `CCCCNc1ccc(C(=O)OCCN(C)C)cc1`, for which the z-score was -0.23 (inactive). The figure for `CCn1cc(C(=O)O)c(=O)c2cc(F)c(N3CCNCC3)nc21` is -0.075 (inactive); for `C[C@@](Cc1ccc(O)c(O)c1)(NN)C(=O)O` it is 1.23 (inactive) and -0.53 (inactive); for `CCCOc1ccc2nc(NC(=O)OC)[nH]c2c1` it is -1.72 (inactive). On to `COc1ccccc1OCC(O)CO` (centres undefined), for which the z-score is 0.37 (inactive).

With `Cn1c(=O)c2c(ncn2C)n(C)c1=O`, the z-score is 0.3 (inactive). The figure for `CN(C)CCC=C1c2ccccc2C=Cc2ccccc21` is -1.16 (inactive); for `CCCC(C(=O)OCCN(CC)CC)(c1ccccc1)c1ccccc1` it is -1.28 (inactive). The value for `C[C@]12CC[C@@H]3c4ccc(O)cc4CC[C@H]3[C@@H]1CCC2=O` was -0.23 (inactive) and -0.335 (inactive); that for `Clc1ccc2c(c1)CCc1cccnc1C2=C1CCNCC1` was -1.23 (inactive) and -1.54 (inactive). In the case of `O=C(O)CCCCCCCC(=O)O`, the z-score was 0.635 (inactive). The figure for `CCN(CC)CCNC(=O)c1ccc(NC(C)=O)cc1` is 0.34 (inactive). For the compound `CN(C)C(=O)Oc1cccc([N+](C)(C)C)c1`, the z-score was 0.53 (inactive) and 0.21 (inactive). Take `CCN(CC)C(C)CN1c2ccccc2Sc2ccccc21` (centres undefined): the z-score was -0.44 (inactive). Regarding `C[C@](N)(Cc1ccc(O)c(O)c1)C(=O)O`, the z-score was -1.24 (inactive) and -0.53 (inactive) and -0.665 (inactive).

Take `Cc1ccc(C(=O)Nc2ccc(S(=O)(=O)O)c3cc(S(=O)(=O)O)cc(S(=O)(=O)O)c23)cc1NC(=O)c1cccc(NC(=O)Nc2cccc(C(=O)Nc3cc(C(=O)Nc4ccc(S(=O)(=O)O)c5cc(S(=O)(=O)O)cc(S(=O)(=O)O)c45)ccc3C)c2)c1`: the z-score was 4.14 (active) and 1.81 (inactive) and 0.955 (inactive). As for `C[C@]12C=CC(=O)C=C1CC[C@H]1[C@@H]3C[C@@H](O)[C@](O)(C(=O)CO)[C@@]3(C)C[C@H](O)[C@@]12F`, the z-score was 2.37 (active) and 0.76 (inactive).

On to `CCCN(CCC)C(=O)C(CCC(=O)O)NC(=O)c1ccccc1` (centres undefined), for which the z-score is 0.665 (inactive).

Consider `CCN1CCN(C(=O)N[C@@H](C(=O)N[C@@H]2C(=O)N3C(C(=O)O)=C(CSc4nnnn4C)CS[C@H]23)c2ccc(O)cc2)C(=O)C1=O`, for which the z-score was -0.045 (inactive).

For the compound `O=NN(CCCl)C(=O)NCCCl`, the z-score was -0.84 (inactive). `COc1cc2c3cc1Oc1cc(ccc1O)C[C@@H]1c4c(cc(OC)c(O)c4Oc4ccc(cc4)C[C@@H]3N(C)CC2)CC[N+]1(C)C`: the z-score is 0.605 (inactive). The figure for `CC(=O)OC(C)C[N+](C)(C)C` (centres undefined) is 0.455 (inactive). For the compound `O=C(O)c1cn(-c2ccc(F)cc2)c2cc(N3CCNCC3)c(F)cc2c1=O`, the z-score is 0.12 (inactive).

As for `Nc1ccc(O)c(C(=O)O)c1`, the z-score is 0.62 (inactive) and 0.46 (inactive). With `CCN(CC)C(=O)N1CCN(C)CC1`, the z-score is 0.74 (inactive).

On to `O=C1CCc2cc(OCCCCc3nnnn3C3CCCCC3)ccc2N1`, for which the z-score was -1.27 (inactive) and -0.71 (inactive). The figure for `NCCCC(=O)O` is 0.26 (inactive); for `C=CC(N)CCC(=O)O` (centres undefined) it is 0.155 (inactive). The figure for `Cc1oncc1C(=O)Nc1ccc(C(F)(F)F)cc1` is 1.22 (inactive) and 1.26 (inactive) and 0.055 (inactive); for `CNC[C@H](O)c1ccc(O)c(O)c1` it is -1.02 (inactive). `CN(C)CCOC(=O)COc1ccc(Cl)cc1`: the z-score was 1.14 (inactive). The figure for `C[N+](C)(C)CCCCCC[N+](C)(C)C` is 0.205 (inactive) and 0.235 (inactive).
